# Only some compounds are listed: those with a hit (about 19% of all), similar ones and a draw of the others.
# HT1080 IDH1KD tx: toxicity to HT-1080 IDH1 knockdown cells (counter line); HT-1080 IDH1 knockdown viability, ATP luminescence, 48 h; Potency, µM (series often up to 46.1 µM), inactives show at the highest dose activity, negative = toxicity, usual class: cytotoxic; hit rate 2% among 360,000;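 further: potency means the concentration at half of the fitted maximal effect; 0% = DMSO wells and -100% = cell-free medium wells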
#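 Luminescent ATP read-out (CellTiter-Glo, 10 min at room temperature) after 48 h compound exposure at 37 °C gave viability of IDH1-knockdown HT-1080 cells. Activity was normalised to DMSO and cell-free wells, then fitted as concentration-response curves.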
# TDP1 cell CPT: growth inhibition of DT40 Tdp1-/-;hTDP1 cells with camptothecin (screen for TDP1 inhibitors); chicken DT40 Tdp1-/-;hTDP1 cells + 20 nM CPT, ATP luminescence, 48 h; hit rate 12% among 420,000; Potency, µM (doses to about 46.2 µM), for inactives: at the highest dose activity change, negative = growth inhibition, most hits filed as inhibitors; AID 686979; further: potency means the concentration at half of the fitted maximal effect; nearly all actives have a fitted effect of over 55% in size
#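 Chicken DT40 Tdp1-/- cells complemented with human TDP1, 400 cells/well, exposed to compounds plus 20 nM camptothecin for at least 48 h at 37 C; viability read as ATP content by CellTiter-Glo luminescence.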
# HT1080NT lethal: kills 2HG-producing HT-1080-NT fibrosarcoma cells | HT-1080-NT fibrosarcoma viability, CellTiter-Glo ATP luminescence, 48 h | hit rate 1.6% among 360,000 | Potency, µM (series often up to 46.1 µM), for the others: at the top dose activity, negative = less viability, hits mostly cytotoxic;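 further: NT is the 2HG producing partner of a matched IDH1 knockdown line; potency means the concentration at half of the fitted maximal effect; 0% = DMSO-treated cells and -100% = media-only wells without cells; nearly all actives have a fitted effect of over 55% in size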
#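 Luminescent CellTiter-Glo readout after 48 hours of compound exposure at 37 degrees C defined viability of HT-1080-NT cells. Activity was normalized to DMSO wells and cell-free media wells; concentration-response curves were fitted and assigned curve classes.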
# IL1B secr inh: inhibitors of inflammasome signaling (IL-1 beta secretion). THP-1 LPS/ATP IL-1B secretion, AlphaLISA, 16 h; stronger effect = lower value. activity change, % at 57.5 µM. hit rate 4.7% among 360,000; in the data active means activity change below about -50%; inconclusive means mostly about -30% to -49%
#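 Secreted IL-1B measured by AlphaLISA bead assay after 16 h compound exposure of THP-1 cells; compounds (final up to 57.5 uM) added 1 h before LPS (250 ng/mL) and ATP (1.25 mM) stimulation; lower signal means less secretion.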
# TDP1 cell noCPT: qHTS for Inhibitors of human tyrosyl-DNA phosphodiesterase 1 (TDP1): qHTS in cells in absence of CPT | Potency, µM (highest dose often 46.2 µM), inactives show at the top dose activity change, negative = growth inhibition, usual class: inhibitors | DT40 Tdp1-/- hTDP1 cells, no CPT, ATP luminescence, 48 h | AID 686978, 2013 | hit rate 15% among 420,000; further: potency means the concentration at half of the fitted maximal effect; nearly all actives have a fitted effect of over 55% in size
#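 No-CPT arm: Tdp1-/-;hTDP1 DT40 cells (400/well) plus compounds, incubated ≥48 hr at 37 °C. Readout CellTiter-Glo luminescence.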
# ELG1 repair inh: blocks ELG1-dependent DNA repair in HEK293T cells; Potency, µM (doses to about 46.1 µM), without a hit: at the highest dose activity change, negative = inhibition, usual class: inhibitors; hit rate 2.3% among 330,000; HEK293T ELG1-luciferase reporter, luminescence, 16 h; DNA damage induced by 5-fluorouridine; further: potency means the concentration at half of the fitted maximal effect; nearly all actives have a fitted effect of over 55% in size
#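 Cells (2,000 per well) received 5-fluorouridine plus test compound or DMSO and were incubated 16 hr at 37 °C, 5% CO2. Luciferase activity was read by luminescence 30 min after ONE-Glo addition; signal suppression marked inhibition of damage-induced ELG1 function.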
# * = called active by the depositor; ? = inconclusive; . = not tested or not shown; [ ] = dose if it differs, or a comment. Unless noted, the call rests on the fitted dose curve; in most records, active means well fitted curve in the direction sought with a large enough effect; inconclusive means small, poorly fitted or top-dose-only effect, or another doubt; inactive means no such curve, though single readings can be large; an effect the other way counts as inactive or inconclusive. Unless noted, on the % scale 0 is the no-effect control and ±100 the full control effect.
SMILES,HT1080 IDH1KD tx,TDP1 cell CPT,HT1080NT lethal,IL1B secr inh,TDP1 cell noCPT,ELG1 repair inh
O=c1[nH][nH]c2c1[C@H](c1ccc(F)cc1)O[C@H](C1CCCCC1)C2,-1%,-10%,5%,-15,-30%,.
COc1cccc(CNC(=O)Cn2c(=O)cc(C(F)(F)F)c3c(C)nn(C)c32)c1OC,.,?,.,.,-19%,.
CCN(CC)c1ccc(S(=O)(=O)N2CCOCC2)cc1NC(=O)CSc1ccccc1,-13%,16µM*,-2%,-13,?,-27%
Cc1ccc(OCC(=O)Nc2ccc(-c3nc4ccc(C)cc4o3)cc2)cc1,.,16µM*,.,.,18µM*,.
Cc1oc2ncn(C)c(=O)c2c1C(=O)NCc1ccccc1,.,0%,.,.,-23%,.
Cc1ccc(-n2ncc3c2CCCC3NC(=O)c2ccoc2)cc1C (centres undefined),-3%,?,-9%,10,?,-2%
CC1CCN(C(C(=O)Nc2ccc(C(C)C)cc2)c2ccc3c(c2)OCO3)CC1 (centres undefined),-15%,?,-1%,-18,?,-2%
COc1ccccc1CNC(=O)CCc1c(C)nc2cc(-c3ccccc3OC)nn2c1C,-4%,?,-6%,-9,?,?
CC(C)C(NC(=O)c1ccccc1)C(=O)OCC(=O)N1CCN(c2ccccc2)CC1 (centres undefined),4%,7%,-2%,-8,?,8%
CN1CCN(CCCNC(=O)c2cc3c(-c4ccc(Cl)cc4)nn(C)c3s2)CC1,-24%,6%,?,?,?,?
CCN(/C=N/c1sc2c(c1C#N)CCCCC2)CC,4%,?,2%,-13,21µM*,?
COc1cc(NC(=O)C2CCN(c3cnc4ccccc4n3)CC2)cc(OC)c1OC,.,-3%,.,.,-21%,.
CN(C)CCn1c2c(c(SCC(=O)Nc3cccc4ccccc34)nc1=O)CCC2,-4%,7%,-17%,?,-27%,-1%
O=C(NCc1ccc(Cl)cc1)C1CCCN(c2ncnc3c2nc2n3CCCCC2)C1 (centres undefined),-1%,?,7%,13,?,15µM*
CCCCc1c(C)nc2ccc(C)cc2c1SCCC(=O)O,-14%,?,-8%,2,9.2µM*,9%
CC1(C(=O)NCc2ccc(C(F)(F)F)cc2)CCN1C1Cc2ccccc2C1 (centres undefined),?,?,-32%,-10,?,.
CC(NC(=O)c1cc2cc(Br)ccc2oc1=N)c1ccccc1 (centres undefined),1%,16µM*,2%,-51*,16µM*,-14%
CCOC(=O)c1sc(NC(=O)Cn2nnc3sc4c(c3c2=O)CCC(C(C)(C)C)C4)nc1C (centres undefined),8%,22%,0%,18,-19%,2%
C/C(=N\NC(=O)c1ccncc1)c1cccnc1,8%,3%,5%,15,5%,11%
COC(=O)CSc1nc2cc3c(cc2cc1C)OCCO3,-4%,-18%,8%,-8,-14%,-10%
Cc1ccc(CNC(=O)CCC(=O)N2CC(C)Oc3ccccc32)cc1 (centres undefined),1%,-28%,16%,-22,-8%,-4%
COc1ccc(CNc2nc3ccccc3n2CCN2CCOCC2)cc1,-5%,-21%,-15%,-10,21µM*,-5%
COc1ccc(Cc2c(-c3ccc(F)cc3)nc3cc(C)c(Br)c(C)n23)c(C)c1,-19%,?,-26%,81,18µM*,.
CCc1ccc2[nH]c(=O)c(C(c3nnnn3CCOC)N3CCN(c4ccccc4)CC3)cc2c1 (centres undefined),-6%,?,-3%,?,18µM*,-29%
Oc1[nH]c2ccccc2c1N=NC(=S)NCC1CCCO1 (centres undefined),-5%,?,1%,?,?,?
SMILES,HT1080 IDH1KD tx,TDP1 cell CPT,HT1080NT lethal,IL1B secr inh,TDP1 cell noCPT,ELG1 repair inh
C[n+]1ccc(/C=C/c2c[nH]c3ccc(F)cc23)cc1,?,1.6µM*,-16%,31,0.82µM*,?
COc1ccc(Br)cc1CN(C)C(C)C(=O)Nc1cccc(C(C)=O)c1 (centres undefined),-28%,?,-13%,-26,?,26µM*
O=C(CSc1nnc(CNC(=O)c2c(F)cccc2F)o1)NCc1ccc(F)cc1,4%,-23%,14%,17,6%,?
C/C(Cl)=C/CSc1nc2c(c(=O)[nH]c(=O)n2C)n1C(C)C,-2%,?,-12%,29,16µM*,0%
N#C/C(=C\c1ccc(OCCN2CCOCC2)cc1)C(=O)Nc1ccc(S(N)(=O)=O)cc1,19%,-2%,1%,-1,6%,-2%
CCCNC(=O)c1ccc(N2CCC3(CC2)CC(c2ccccc2)=NO3)c(NC(=O)c2ccccc2)c1,-2%,5.8µM*,-1%,-15,15µM*,6.5µM*
Cc1nn(Cc2ccccc2)c2c1C(c1ccc(Cl)cc1)C(C#N)=C(N)O2 (centres undefined),?,18µM*,-25%,12,21µM*,-1%
O=C(NCCN1CCCCC1)c1cc(Cl)ccc1Cl,8%,3%,8%,6,-2%,1%
CC1CCC2=C1C[C@H](C(C)(C)O)CC[C@@H]2C (some centres undefined),.,12%[9.04 µM],.,.,9%[9.04 µM],.
CCCCNC(=S)N/N=C/C1=CCC2CC1C2(C)C (centres undefined),-10%,?,-4%,15,18µM*,?
CCC(C(=O)N1CCN(c2cc(Cl)ccc2C)CC1)n1nc(C)c2sc3ccccc3c2c1=O (centres undefined),.,-3%,.,.,-17%,.
COc1ccc(Cn2c(O)c(C=Nc3ccc(OC)cc3)c3ccccc3c2=O)cc1,25%,-28%,?,-14,-26%,-20%
CN1CCc2nc(SCc3ccc(Cl)cc3)c(C#N)c(-c3cccs3)c2C1,?,16µM*,-10%,-12,?,.
O=C(NCc1ccccc1)c1cc(C2CCCCN2S(=O)(=O)c2ccccc2)on1 (centres undefined),-2%,?,0%,27,26µM*,.
CC(C)Oc1ccc(S(=O)(=O)N2CCOCC2)cc1NC(=O)CSC(=S)N1CCCC1,-14%,?,-7%,-28,21µM*,.
CC(C)Oc1ccc(S(=O)(=O)N2CCOCC2)cc1NC(=O)CC1CCCC1,-2%,?,-2%,-15,?,-16%

# Screening data as filed in PubChem.
